# Measured values from the supplement of paper PMC6953052.
# Values joined by “and” are separate entries in the source; they are usually repeats but may differ in a detail not shown here. Identical values can stand only once. Whole data set: some 1,700 compounds, median “fraction of GFP-LC3-positive cells (≥5 vesicles/cell)” near 0.43, cut for the highest 2% near 0.81. This excerpt belongs to a sample that is enriched for the highest values.
# Test system: CbCln3 Δex7/8/Δex7/8 GFP-LC3 cerebellar neuronal cells
# Assay: fraction of GFP-LC3-positive cells (≥5 vesicles/cell); higher = more autophagosome accumulation
# Outline: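 Values are the duplicate-averaged fraction of cells passing a GFP-LC3 vesicle cutoff, counted per cell in CellProfiler with out-of-focus images excluded. That cutoff is 5 or more vesicles. Wild-type or mutant CbCln3 cerebellar cells stably expressing GFP-LC3 (2 × 10^3/well, 384-well) were given ~50 nL compound in DMSO by pin transfer for 24 h at 33 °C, then fixed in 3.2% PFA and imaged at 10×, three fields per well.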
row,SMILES,fraction of GFP-LC3-positive cells
1,Clc1cccc(Nc2nnc(-c3ccccc3)c3ccccc23)c1,0.522
2,CC[C@H](C)C(=O)O[C@H]1C[C@@H](C)C=C2C=C[C@H](C)[C@H](CC[C@@H]3C[C@@H](O)CC(=O)O3)[C@H]21 [Lovastatin],0.0901
3,C=CC(N)CCC(=O)O (stereo not given) [Vigabatrin],0.474
4,O=C(O)CCCC[C@@H]1SC[C@@H]2NC(=O)N[C@@H]21 [Biotin],0.393
5,CCN(CC)CCOCCOC(=O)C1(c2ccccc2)CCCC1.O=C(O)CC(O)(CC(=O)O)C(=O)O [Carbetapentane citrate],0.469
6,NS(=O)(=O)c1cc(C(=O)O)cc(N2CCCC2)c1Oc1ccccc1 [Piretanide],0.344
7,CC(C(=O)O)c1ccc(C(=O)c2ccccc2)s1 (stereo not given) [Tiaprofenic acid],0.467
8,CN(C(Cc1ccc(OS(=O)(=O)c2cccc3cnccc23)cc1)C(=O)N1CCN(c2ccccc2)CC1)S(=O)(=O)c1cccc2cnccc12 (stereo not given),0.324 and 0.255
9,CCCCCCCCCCCCCCCCCCOC[C@@H](O)COP(=O)([O-])OCC[N+](C)(C)C,0.362
10,Cc1cc2cc3c(C)cc(=O)oc3c(C)c2o1 [Trioxsalen],0.357
11,COc1cc(C)nc(-n2nc(C)cc2OC)n1 [Epirizole],0.324
12,C[N+]1(CCCCC[N+]2(C)CCCC2)CCCC1.O=C([O-])[C@H](O)[C@@H](O)C(=O)O.O=C([O-])[C@H](O)[C@@H](O)C(=O)O [Pentolinium bitartrate],0.493
13,COC(=O)C1=C(C)NC(C)=C(C(=O)OCCN(C)Cc2ccccc2)C1c1cccc([N+](=O)[O-])c1 (stereo not given) [Nicardipine],0.146
14,Nc1ncn(C2O[C@H](CO)[C@@H](O)[C@H]2O)c(=O)n1 (stereo not given in full) [Azacytidine-5],0.861
15,Nc1nc(S)c2ncn([C@@H]3O[C@H](CO)[C@@H](O)[C@H]3O)c2n1 [Thioguanosine],0.576
16,Nc1ncnc2c1ncn2C1O[C@H](CO)[C@@H](O)[C@@H]1O (stereo not given in full) [Vidarabine],0.406
17,Nc1ccc(S(=O)(=O)Nc2ncccn2)cc1 [Sulfadiazine],0.438
18,C=C1CC[C@H](O)C/C1=C/C=C1\CCC[C@]2(C)[C@@H]([C@H](C)CCCC(C)C)CC[C@@H]12 [Cholecalciferol],0.281
19,Oc1cc(O)c2c(c1)O[C@H](c1ccc(O)c(O)c1)[C@@H](O)C2 [Epicatechin-(-)],0.438
20,NS(=O)(=O)c1cc2c(cc1C(F)(F)F)NCNS2(=O)=O [Hydroflumethiazide],0.451
21,C[C@@H](O)CCC[C@H](O)/C=C/[C@@H]1[C@@H](C/C=C\CCCC(=O)O)[C@@H](O)C[C@H]1O [19(R)-Hydroxy-prostaglandin F2a],0.532
22,O=C(NCCNCC(O)COc1ccc(O)cc1)N1CCOCC1.O=C(NCCNCC(O)COc1ccc(O)cc1)N1CCOCC1.O=C(O)/C=C/C(=O)O (stereo not given) [Xamoterol hemifumarate],0.32
23,COc1cc([C@@H]2c3cc4c(cc3[C@@H](OC3OC5COC(C)OC5C(O)C3O)[C@H]3COC(=O)[C@H]23)OCO4)cc(OC)c1O (stereo not given in full) [etoposide],0.664
24,Cc1cccc(C)c1NC(=O)C(C)N.Cl (stereo not given) [Tocainide hydrochloride],0.504

row,SMILES,fraction of GFP-LC3-positive cells
1,Cl.c1ccc(CC2=NCCN2)cc1 [Tolazoline hydrochloride],0.508
2,C=CC(=O)c1ccc2ccccc2c1,0.499
3,NC[C@H]1CC[C@H](C(=O)O)CC1 [Tranexamic acid],0.53
4,CC(=O)OC(C)C[N+](C)(C)C.[Cl-] (stereo not given) [Methacholine chloride],0.309
5,CCCc1cc(=O)[nH]c(=S)[nH]1 [Propylthiouracil],0.375
6,O=C(O)/C=C/c1ccc(O)c(O)c1 [Caffeic acid],0.359
7,COC(=O)/C=C/c1cc(O)ccc1O,0.924
8,COc1ccc(C(=O)c2ccccc2)c(O)c1 [Oxybenzone],0.465
9,CCC[C@@H]1C[C@@H](C(=O)N[C@@H](C2O[C@H](SC)[C@H](O)[C@@H](O)[C@H]2O)[C@H](C)Cl)N(C)C1.Cl (stereo not given in full) [Clindamycin hydrochloride],0.462
10,O=C1Nc2ccc([N+](=O)[O-])cc2C1=O [5-Nitroisatin],0.469
11,CCCCNc1cc(C(=O)O)cc(S(N)(=O)=O)c1Oc1ccccc1 [bumetanide],0.319
12,CCCCN(CCCC)CCC(O)c1cc2c(Cl)cc(Cl)cc2c2cc(C(F)(F)F)ccc12.Cl (stereo not given) [Halofantrine hydrochloride],0.319
13,CCCCC[C@H](O)/C=C/C=C\C=C\C=C\[C@@H](O)[C@@H](O)CCCC(=O)O [Lipoxin A4],0.498
14,"OCC(O)CN1CCN(c2ccccc2)CC1 (racemic) [Dropropizine (R,S)]",0.442
15,Cl.OC(CCN1CCCCC1)(c1ccccc1)C1C[C@@H]2C=C[C@H]1C2 (stereo not given in full) [Biperiden hydrochloride],0.447
16,CC[N+](CC)(CC(=O)Nc1c(C)cccc1C)Cc1ccccc1.O=C([O-])c1ccccc1 [Denatonium benzoate],0.424
17,"Nc1ncnc2c1ncn2[C@@H]1O[C@@H]2COP(=O)(O)OC2C1O (single isomer, unassigned; (-)) [(-)-Adenosine 3',5'-cyclic monophosphate]",0.271
18,COCCOC(=O)C1=C(C)NC(C)=C(C(=O)OC(C)C)C1c1cccc([N+](=O)[O-])c1 (stereo not given) [Nimodipine],0.35
19,Cl.N=C(N)NC(=O)c1nc(Cl)c(N)nc1N.O.O [Amiloride hydrochloride dihydrate],0.398
20,CC(=O)O[C@H]1C(=O)[C@@]2(C)C([C@H](OC(=O)c3ccccc3)[C@]3(O)C[C@H](OC(=O)[C@H](O)[C@@H](NC(=O)c4ccccc4)c4ccccc4)C(C)=C1C3(C)C)[C@]1(OC(C)=O)CO[C@@H]1C[C@@H]2O (stereo not given in full) [taxol =paclitaxel],0.89
21,CC(=O)O[C@H]1C(=O)[C@@]2(C)[C@H]([C@H](OC(=O)c3ccccc3)[C@]3(O)C[C@H](OC(=O)[C@H](O)[C@@H](NC(=O)c4ccccc4)c4ccccc4)C(C)=C1C3(C)C)[C@]1(OC(C)=O)CO[C@@H]1C[C@@H]2O [Paclitaxel],0.843
22,COc1c(C=O)c(O)cc2c1C(=O)c1ccccc1C2=O [damnacanthal],0.173
23,"O.Oc1cc(O)c2c(c1)OC(c1ccc(O)c(O)c1)C(O)C2 (racemic) [Catechin-(+,-) hydrate]",0.337
24,CC/C=C\C[C@H](O)/C=C/C=C\C/C=C\C/C=C\CCCC(=O)O,0.434

row,SMILES,fraction of GFP-LC3-positive cells
1,CCCCCCCC/C=C/CCCCCCCCC(=O)O [10(Z)-Nonadecenoic acid],0.551
2,CCCCCCCC/C=C/CCCCCCCCC(=O)O [10(E)-Nonadecenoic acid],0.516
3,NC[C@H]1O[C@H](O[C@H]2[C@H](O)[C@@H](O[C@H]3O[C@H](CO)[C@@H](O)[C@H](N)[C@H]3O)[C@H](N)C[C@@H]2N)[C@H](N)C[C@@H]1O [Tobramycin],0.5
4,COc1cc(N)c(Cl)cc1C(=O)NC1CCN(Cc2ccccc2)CC1.O=C(O)/C=C\C(=O)O [Clebopride maleate],0.506
5,CC(C(O)c1ccc(O)cc1)N1CCC(Cc2ccccc2)CC1.O=C(O)C(O)C(O)C(=O)O (stereo not given) [Ifenprodil tartrate],0.481
6,Cl.Fc1ccc([C@@H]2CCNC[C@H]2COc2ccc3c(c2)OCO3)cc1 [Paroxetine Hydrochloride],0.5
7,Nc1ccc(S(=O)(=O)Nc2ccc(Cl)nn2)cc1 [Sulfachloropyridazine],0.368
8,CC1CNc2c(cccc2S(=O)(=O)N[C@@H](CCCNC(=N)N)C(=O)N2CC[C@@H](C)C[C@@H]2C(=O)O)C1 (stereo not given in full) [Argatroban],0.486
9,"CCCCC[C@H](O)/C=C/C=C/C=C/[C@@H](O)C/C=C\CCCC(=O)O [8(S),15(S)-DiHETE all trans]",0.456
10,CCN(CC)CCOC(=O)c1ccc(N)cc1.Cl [Procaine hydrochloride],0.483
11,C[C@]12C=CC(=O)C=C1CC[C@@H]1[C@@H]2[C@@H](O)C[C@@]2(C)[C@H]1CC[C@]2(O)C(=O)CO [Prednisolone],0.183
12,CCCCOc1ccc(C(=O)CCN2CCCCC2)cc1.Cl [Dyclonine hydrochloride],0.322
13,NC(=O)c1cc[n+](CC2=C(C(=O)[O-])N3C(=O)[C@@H](NC(=O)[C@@H](c4ccccc4)S(=O)(=O)[O-])[C@H]3SC2)cc1.[Na+] [Cefsulodin sodium salt],0.367
14,CC1(C)[C@@H](OC(=O)CCC(=O)[O-])CC[C@]2(C)[C@H]3C(=O)C=C4[C@@H]5C[C@@](C)(C(=O)[O-])CC[C@]5(C)CC[C@@]4(C)[C@]3(C)CC[C@@H]12.[Na+].[Na+] [Carbenoxolone disodium salt],0.269
15,COC(=O)Nc1nc2cc(SC(C)C)ccc2[nH]1 [Methiazole],0.836
16,CCCCCCCCCCCCCCCCCCc1ccc(C(=O)/C=C/C(=O)O)cc1,0.48
17,CCCCc1ccc2[nH]c(NC(=O)OC)nc2c1 [Parbendazole],0.927
18,COC(=O)Nc1nc2cc(Sc3ccccc3)ccc2[nH]1 [Fenbendazole],0.648
19,CCCCCCCCCCCCCCCC(=O)NCCc1ccc(O)c(O)c1 [Palmitoyl dopamine],0.456
20,CCCSc1ccc2[nH]c(NC(=O)OC)nc2c1 [Albendazole],0.899
21,NCc1ccccc1CC(=O)N[C@@H]1C(=O)N2C(C(=O)O)=C(CSc3nnnn3CC(=O)O)CS[C@H]12 [Ceforanide],0.519
22,CC1CCc2cc(F)cc3c(=O)c(C(=O)O)cn1c23 (stereo not given) [Flumequine],0.273
